The values below come from the OligoGym collection.
Note: reference of the scale not given here.

For one assay, the target named is ROPN1. As to the kind of experiment: pooled miR-30 sensor sort-seq; sequence = guide strand. The settings on record: shRNA.
As to TCTGAAGTACAATCATCTCTGT, the sensor-assay potency score (higher = more potent) was found to be 0.301.
On the same count and under the same terms, next, ATCAGGGCCAATTACTTCCTGT: -0.778; TCCATGTAGTTTAGCATCCTGC: -1.26; AACTGGAAGGTGCTGAACGGGA: -0.696.
The same measure, in the same setting: next, TTCTGAAGTACAATCATCTCTG: 0.437.
On the same count and under the same terms, next, TTCCATGTAGTTTAGCATCCTG: -0.0226.
For the sequence TCCACTTTGGCAATATACGTGT, the sensor-assay potency score (higher = more potent) was -0.784.
TGAAGTACAATCATCTCTGTAT returned a sensor-assay potency score (higher = more potent) of 0.335.

Another assay concerns the target RORB. The description is as above. The settings on record: shRNA.
Consider TTGTTCTGCTGGCTCCTCCTAA, for which the sensor-assay potency score (higher = more potent) was -0.741.
On to TTCCAGTCATGTCAAGTCCTGA, for which the sensor-assay potency score (higher = more potent) is -0.578.
Same read-out and setting: then TTCACATGTGATGACTCCGTAG, with -1.17; and TATAACGGAGGAAACAGTGTAT, with 0.0235.
On the same count and under the same terms, next, TTAATTTCTTCATAGGTGTGGG: 0.03; TTGCTTAAATACCTGCAGCTTC: -0.375; TATCTGTTTGATTCCAGTCATG: -1.6.
In turn, TTAAACAGTTTCTCTGCCTTGG registered a sensor-assay potency score (higher = more potent) of 0.233.
TTGATCATTTTGACAGAGCTCC showed a sensor-assay potency score (higher = more potent) of 0.0925.
On the same count and under the same terms, next, TTTAATTTCTTCATAGGTGTGG: 0.75; TAGGGCAAGACACTTCTGCAGT: -0.56; ATCATTTTGACAGAGCTCCATG: -1.14.

A further assay has as its target RPF2. The description is as above. The settings on record: shRNA.
On to TTACATCGAAATCATCGCCAGC, for which the sensor-assay potency score (higher = more potent) was -0.787.
TTCAACAGCAACTTATAGCTTC registered a sensor-assay potency score (higher = more potent) of 0.301.
Same read-out and setting: next, TCTTTTTATATAGTACACCGTA: -0.652; TTAGTCTTCTATAATCTTCTGT: 0.354.
Still for that read-out and setting: then TTATATAGTACACCGTATGGTT, with -0.793; and TTTGCTTAGGTCTTGCTTCTGC, with 0.678; and TTGTAGTTTGCTTAGGTCTTGC, with -0.359.
Take TAATTTATAAAGGTCATCCGAT: the sensor-assay potency score (higher = more potent) was -0.21.
TAGTCTTCTATAATCTTCTGTT yielded a sensor-assay potency score (higher = more potent) of -0.606.
Consider ATAATCTTCTGTTACATCGAAA, for which the sensor-assay potency score (higher = more potent) is -0.564.
The same measure, in the same setting: then TTAAGTACTTTTGTCACTGTTG, with -0.124.
Same read-out and setting: next, TTTCAGTGCATACACATCTTTA: -0.778.

The next assay deals with RPL19. Described as above. Particulars: shRNA.
Consider TTTTTGAACACATTCCCCTTCA, for which the sensor-assay potency score (higher = more potent) is -0.0211.
With AAGTCTTGATGATCTCCTCCTT, the sensor-assay potency score (higher = more potent) came to 0.211.
Same read-out and setting: then TTGCGTGCTTCCTTGGTCTTAG, with -0.319.
On the same count and under the same terms, next, TTCATTGGTCTCATTGGGGTCT: 0.294; TACAGGCTGTGATACATGTGGC: -1.14; ATACATGTGGCGATCGATCTTC: 0.46.
The same measure, in the same setting: then TTGATGATCTCCTCCTTCTTGG, with 0.222; and ATTGGGGTCTAACCAGACCTTC, with -1.59.
